“And” between values parts separate entries of the source, which are not always exact repeats. Equal entries are not always repeated. About 2,000 (36%) of roughly 5,500 compounds were called active. About 18% were inconclusive and are not listed. No stated cut-off is given here; in the data, active means normalized growth mostly below about 0.91 (no sharp cut-off); inconclusive means no clear call, values can overlap the other calls; inactive means mostly above about 0.92. Some of the results follow.
Experiment: chemical genetic growth profiling, strain panel (AID 1159580);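 further: tested at 20 µM; growth read once vehicle control cultures reached saturation at 30 °C; 1 = growth at the plate median or of vehicle wells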
Conditions: S. cerevisiae deletion strains, growth OD

Measured: normalized growth

CC(=O)OCC(=O)[C@@]1(O)CCC2C3CCC4=CC(=O)C=CC4(C)C3[C@@H](O)C[C@@]21C (stereo partly drawn)
inactive: locus YAL021C, strain ccr4, stronger effect = lower value 1 | locus YAL026C, strain drs2, stronger effect = lower value 1 | locus YAL030W, strain snc1, stronger effect = lower value 0.997 | locus YBL061C, strain skt5, stronger effect = lower value 0.996 | locus YBR009C, strain hhf1, stronger effect = lower value 1.01 | locus YBR021W, strain FUR4, stronger effect = lower value 1.02 | locus YBR023C, strain chs3, stronger effect = lower value 0.994 | locus YBR171W, strain sec66, stronger effect = lower value 0.973 | locus YBR229C, strain ROT2, stronger effect = lower value 1.01 | locus YBR231C, strain swc5, stronger effect = lower value 0.978 | locus YBR279W, strain paf1, stronger effect = lower value 0.993 | locus YCL011C, strain gbp2, stronger effect = lower value 0.996 | locus YCL016C, strain dcc1, stronger effect = lower value 1.01 | locus YCL029C, strain bik1, stronger effect = lower value 1.02 | locus YCL061C, strain MRC1, stronger effect = lower value 0.997 | locus YCL069W, strain vba3, stronger effect = lower value 1 | locus YCR088W, strain abp1, stronger effect = lower value 0.998 | locus YDL005C, strain med2, stronger effect = lower value 0.992 | locus YDL035C, strain GPR1, stronger effect = lower value 1.02 | locus YDL040C, strain nat1, stronger effect = lower value 1 | locus YDL074C, strain BRE1, stronger effect = lower value 1.02 | locus YDL101C, strain DUN1, stronger effect = lower value 1 | locus YDL134C, strain PPH21, stronger effect = lower value 1.01 | locus YDL185W, strain tfp1, stronger effect = lower value 1.02 | locus YDL192W, strain arf1, stronger effect = lower value 1.02 | locus YDR001C, strain nth1, stronger effect = lower value 1 | locus YDR069C, strain doa4, stronger effect = lower value 0.99 | locus YDR101C, strain arx1, stronger effect = lower value 1.02 | locus YDR137W, strain rgp1, stronger effect = lower value 0.978 | locus YDR150W, strain NUM1, stronger effect = lower value 1 | locus YDR159W, strain sac3, stronger effect = lower value 1 | locus YDR162C, strain NBP2, stronger effect = lower value 1.01 | locus YDR195W, strain ref2 0.984 | locus YDR297W, strain sur2, stronger effect = lower value 0.992 | locus YDR318W, strain mcm21, stronger effect = lower value 1.03 | locus YDR334W, strain swr1, stronger effect = lower value 1 | locus YDR335W, strain msn5, stronger effect = lower value 1 | locus YDR388W, stronger effect = lower value 1.02 | locus YDR392W, strain spt3, stronger effect = lower value 1.02 | locus YDR502C, strain sam2, stronger effect = lower value 1.01 | locus YEL003W, strain gim4, stronger effect = lower value 0.998 | locus YEL037C, strain rad23, stronger effect = lower value 1 | locus YEL061C, strain CIN8 (second series), stronger effect = lower value 0.98 | locus YEL061C, strain CIN8, stronger effect = lower value 1 | locus YER015W, strain faa2, stronger effect = lower value 0.996 | locus YER016W, strain bim1, stronger effect = lower value 1.01 | locus YER110C, stronger effect = lower value 1.01 | locus YER111C, strain swi4, stronger effect = lower value 0.996 | locus YER155C, strain BEM2 (second series), stronger effect = lower value 0.978 | locus YER155C, strain BEM2, stronger effect = lower value 1 | locus YER167W, strain BCK2, stronger effect = lower value 1.01 | locus YFR010W, strain ubp6, stronger effect = lower value 0.993 | locus YGL078C, strain dbp3, stronger effect = lower value 1.01 | locus YGL086W, strain mad1, stronger effect = lower value 1 | locus YGL167C, strain pmr1, stronger effect = lower value 0.999 | locus YGL173C, strain kem1, stronger effect = lower value 0.992 | locus YGL227W, strain vid30, stronger effect = lower value 1 | locus YGL240W, strain doc1, stronger effect = lower value 0.972 | locus YGL248W, strain PDE1, stronger effect = lower value 1.01 | locus YGL253W, strain hxk2, stronger effect = lower value 1.01 | locus YGR135W, strain pre9, stronger effect = lower value 1.02 | locus YGR252W, strain gcn5, stronger effect = lower value 1.05 | locus YHR013C, strain ard1, stronger effect = lower value 0.978 | locus YHR027C, strain rpn1, stronger effect = lower value 1 | locus YHR030C, strain SLT2, stronger effect = lower value 1 and 0.977 | locus YHR079C, strain IRE1 (second series), stronger effect = lower value 1.02 | locus YHR079C, strain IRE1, stronger effect = lower value 0.964 | locus YHR094C, strain hxt1, stronger effect = lower value 1.01 | locus YHR129C, strain ARP1, stronger effect = lower value 1 | locus YHR142W, strain chs7, stronger effect = lower value 0.989 | locus YHR200W, strain rpn10, stronger effect = lower value 1.01 | locus YIL066C, strain RNR3, stronger effect = lower value 1.01 | locus YIL073C, strain SPO22, stronger effect = lower value 1.03 | locus YIL125W, strain kgd1, stronger effect = lower value 1.01 | locus YIR030C, strain dcg1, stronger effect = lower value 1.02 | locus YJL092W, strain hpr5, stronger effect = lower value 0.995 | locus YJL095W, strain BCK1 (second series), stronger effect = lower value 0.995 | locus YJL095W, strain BCK1, stronger effect = lower value 1.03 and 0.993 | locus YJL115W, strain asf1, stronger effect = lower value 0.994 | locus YJL129C, strain trk1, stronger effect = lower value 0.97 | locus YJL134W, strain LCB3, stronger effect = lower value 1.01 | locus YJL154C, strain vps35, stronger effect = lower value 0.996 | locus YJL164C, strain tpk1, stronger effect = lower value 1.01 | locus YJL166W, strain qcr8, stronger effect = lower value 0.951 | locus YJL168C, strain set2, stronger effect = lower value 1.02 | locus YJL187C, strain SWE1 (second series), stronger effect = lower value 1.01 | locus YJR043C, strain POL32, stronger effect = lower value 1.01 | locus YJR066W, strain TOR1, stronger effect = lower value 0.935

— PubChem BioAssay AID1159580 (chemical genetic matrix, 2015)
